# Screens deposited in PubChem BioAssay by National Center for Advancing Translational Sciences (NCATS).
# HP1b chromo inh = HP1-beta chromodomain-methylated histone interaction inhibition | P83916 | AlphaScreen HP1-beta / biotin-H3K9me3 peptide binding | Potency, µM (top dose mostly 114 µM), for inactives: top-dose activity change, negative = inhibition, hits mostly inhibitors | 0.56% of 390,000 active | AID 540317; note: nearly all actives have a fitted effect of over 70% in size
# Target sequence (P83916 whole entry, looked up): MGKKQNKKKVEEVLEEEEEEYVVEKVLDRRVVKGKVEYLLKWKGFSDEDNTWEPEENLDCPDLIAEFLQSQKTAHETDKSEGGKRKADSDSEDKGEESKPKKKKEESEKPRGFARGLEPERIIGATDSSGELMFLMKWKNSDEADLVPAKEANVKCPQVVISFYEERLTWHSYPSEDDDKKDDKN
#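 HP1-beta protein (50 nM final) preincubated 30 min at room temperature with biotinylated H3(1-18)K9me3 peptide (50 nM) in PBS pH 7.4, 0.01% Tween-20, then compound added for 30 min. AlphaScreen streptavidin donor/nickel chelate acceptor beads (10 ug/mL final), 30 min dark, luminescence read.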
# JMJD2A Tudor inh = blocks the human JMJD2A Tudor domain. Potency, µM (titrated, usually from 114 µM), without a hit: at the highest dose activity change, negative = inhibition, usual class: inhibitors. AlphaScreen JMJD2A-Tudor / H3K4me3 peptide binding. O75164. 4.4% of 390,000 active; note: % is set by controls: 0 for no effect and ±100 for the full control effect; nearly all actives have a fitted effect of over 50% in size
# BAZ2B block = blocks human BAZ2B. AlphaScreen BAZ2B-H3K14Ac peptide displacement. Potency, µM (top dose mostly 114 µM), inactives show at the highest dose activity change, negative = inhibition, usual class: inhibitors. 4.4% of 360,000 active; note: % is set by controls: 0 for no effect and ±100 for the full control effect; nearly all actives have a fitted effect of over 60% in size
#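 Inhibition is scored as reduced AlphaScreen emission. The BAZ2B/b-H3(5-23)K14Ac complex (50 nM each) in PBS pH 7.4, 0.01% Tween-20 meets compound (up to 110 uM) for 30 min at RT before bead addition.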
# G9a block = G9a (human) methyltransferase inhibition | 8.8% of 350,000 active | AID 504332 | G9a H3K9 monomethylation, AlphaScreen, 2 h | Q96KQ7 | Potency, µM (titrated, usually from 102 µM), for inactives: at the highest dose activity, negative = inhibition, actives largely listed as inhibitors; note: % is set by controls: 0 for no effect and ±100 for the full control effect; nearly all actives have a fitted effect of over 75% in size
# Target sequence (Q96KQ7 913-1193 limits assumed): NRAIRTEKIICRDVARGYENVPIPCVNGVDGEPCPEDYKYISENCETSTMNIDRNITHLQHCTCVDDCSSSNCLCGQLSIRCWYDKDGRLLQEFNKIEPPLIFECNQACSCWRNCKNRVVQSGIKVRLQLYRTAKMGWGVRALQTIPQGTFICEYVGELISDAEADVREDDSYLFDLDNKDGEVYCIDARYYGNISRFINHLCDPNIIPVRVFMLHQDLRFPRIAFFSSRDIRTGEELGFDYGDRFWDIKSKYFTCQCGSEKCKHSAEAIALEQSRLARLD
#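 G9a (20 nM) was preincubated 15 min with compound, then reacted 2 h at room temperature with 500 nM biotin-H3K9 peptide and 20 µM SAM. Monomethyl-H3K9 detected by AlphaScreen using anti-H3K9me1 antibody.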
# Sfp inh = inhibitors of Bacillus subtilis Sfp phosphopantetheinyl transferase; Q9F4F7; Biochemical Sfp PPTase activity, qHTS; Potency, µM, without a hit: largest response in the series, negative = inhibition, usual class: inhibitors; 3.5% of 310,000 active; AID 1490;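 note: the enzyme is Sfp with the accession as filed and its product quenches rhodamine fluorescence; 0% = enzyme reaction without inhibitor and -100% = no enzyme wells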
#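 Step 1, compound plus 15 nM Sfp-PPTase, 15 min, room temperature. Step 2, add rhodamine-CoA (5 uM) and BHQ-2-YbbR (12.5 uM). Step 3, read 525/598 nm fluorescence at 0 and 30 min.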
# L3MBTL1 inh = L3MBTL1 (human) inhibition | Q9Y468 | AlphaScreen L3MBTL1–H3K9me1 peptide binding | Potency, µM (top dose mostly 57.1 µM), inactives show top-dose activity, negative = inhibition, hits mostly inhibitors | 0.66% of 230,000 active | AID 485360; note: % is set by controls: 0 for no effect and ±100 for the full control effect; nearly all actives have a fitted effect of over 60% in size
#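 First, the protein-peptide complex forms for 30 min at room temperature (L3MBTL1 50 nM, biotinylated H3K9me1 peptide 75 nM). Next, compounds are pin-transferred and incubated 30 min. Finally, AlphaScreen beads are added and read after 30 min.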
# Numbers without * were called inactive; ? = inconclusive; . = not tested or not shown; ! = not active in a repeat; [ ] = another dose, or the depositor's remark. A selection: hits, their analogues and other compounds. The true share with any hit is near 12%. Calls come from the whole dose curve; as a rule, active = well fitted curve in the direction sought with a large enough effect; inconclusive = small, poorly fitted or top-dose-only effect, or another doubt; inactive = no such curve, though single readings can be large; an effect the other way counts as inactive or inconclusive. Potency is the fitted concentration of half-maximal effect.
SMILES,HP1b chromo inh,JMJD2A Tudor inh,BAZ2B block,G9a block,Sfp inh,L3MBTL1 inh
CCOC(=O)c1cccc(Nc2cc(C)nc(C)n2)c1,40%,-16%,-21%,8%[59 µM],.,.
CCOC(=O)c1nc(Nc2ccc(N3CCC(C)CC3)cc2)c2ccccc2n1,?,28µM*,40µM*,.,-12%,-29%
Cc1nc2cnc(Nc3ccccc3)nc2n(CCc2ccccc2)c1=O,.,.,.,4%[0.501 µM],-11%,.
NC(=S)N/N=C/c1coc2c(ccc3ccccc32)c1=O,44%,-21%,-10%,21%[59 µM],8%,-3%
CCOC(=O)Cc1csc(NC(=O)NC2(C(F)(F)F)Oc3cc(Cl)c(Cl)cc3O2)n1,3%,?,?,13µM*,?,.
Cc1c(Cl)ccc2c(C(=O)Nc3cc(C(C)(C)C)on3)cc(-c3ccccn3)nc12,45%,-17%,-19%,-12%,22%,.
COc1ccccc1N1CCN(CCCCOc2cccc3ccccc23)CC1,-19%,?,35µM*,45µM*,-18%,-6%
c1ccc2c(c1)OCC(CNCC1COc3ccccc3O1)O2 (stereo unspecified),47%,2%,-3%,.,-2%,-6%
C=CCc1cccc2cc(C(=O)Nc3ccc(F)cc3)c(=O)oc12,9%,-20%,-10%,2%[59 µM],11%,-2%
CC(=O)COc1ccc2c(c1C)O/C(=C\c1ccco1)C2=O,11%,-28%,-34%,28µM*,?,.
CCCCCCCCCCCCCCCC[N+](C)(C)CC,17%,-8%,6%,14µM*!,79µM*,27%
CCS(=O)(=O)c1ncc(N(Cc2cccc(F)c2)Cc2ccco2)c(C(=O)Nc2ccccc2Cl)n1,35%,-17%,-21%,-25%[59 µM],.,.
Cc1cccc(-c2noc(CNC(=O)c3ccoc3C)n2)c1,31%,-23%,-24%,15%,32µM*,.
NC(=O)C1CCN(C(=O)C2c3ccccc3C(=O)N3CCc4ccccc4C23)CC1 (stereo unspecified),9%,-18%,?,79µM*,?,-10%
O=C(CCCCCNC(=O)c1ccccc1)N/N=C/c1ccc(O)cc1O,28%,-13%,-5%,78%[59 µM],14%,10%
C#CCOCCOCCOCCNc1nc(OC)nc(N2CCN(C(=O)[C@H](CCC(=O)O)n3cc(C(N)CO)nn3)CC2)n1 (stereo partly specified),-12%,79µM*,79µM*,-6%[2.33 µM],.,-12%
O=S(=O)(O)c1ccc(N=NNc2ccc(Br)cc2)cc1,8%,-20%,-20%,25µM*,13%,.
O=[N+]([O-])c1cccc(S(=O)(=O)Nc2ccc(S(=O)(=O)Nc3nccs3)cc2)c1,10%,-12%,.,.,.,.
Cc1ccc(NC(=O)Nc2nnc(N(C)Cc3ccccc3)s2)cc1,47%,1%,-2%,-22%[59 µM],.,.
CC(=O)Nc1ccc(Nc2ccc3c4c(cc(=O)n3C)-c3ccccc3C(=O)c24)cc1,-27%,-32%,?,?,8%,3%
COc1ccc(/C=C/C(=O)Nc2nc3n(n2)C(c2ccccc2)C=C(c2ccc(Cl)cc2)N3)cc1 (stereo unspecified),37%,-16%,-5%,-1%[59 µM],.,.
CC1CCC(NC(=O)c2ccc3c(c2)N(Cc2ccccc2F)C(=O)c2ccccc2S3=O)CC1 (stereo unspecified),39%,-6%,-18%,-5%[59 µM],.,.
CCOC(=O)/C(=N/Nc1ccccc1)N1CCCc2ccccc21,12%,-22%,?,?,6%,-35%
